In all, about 25,000 sequences were measured (“ln(normalized median fluorescence intensity)”: median about 9.7, highest 2% from about 11 on). The sample as a whole holds a higher share of the highest values than the screen did.

This test relates to PfAP2-HC AP2 domain (GST-tagged). Description: gcPBM binding intensity (ln(normalized median fluorescence intensity)); higher = stronger DNA binding. In outline:
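An Agilent 4 × 180k array of primer-extended double-stranded 36-bp intergenic genomic probes, with negative controls, was incubated for 1 h with GST-tagged P. falciparum DNA-binding domains expressed in E. coli. Alexa488 anti-GST antibody detected bound protein, scanned at 488 nm. Binding intensity is the highest Masliner-normalised natural-log median intensity across replicate spots of either probe orientation.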
As to “TTGTAAGAAAAACACACACACACATATATATATATA [CACACA_site795]”, the “gcPBM binding intensity (ln)” value is 10.3.

For the sequence “TCCCAATTTATTATGTGTACTTATTATATACATATA [XGTACX_site4033]”, the “gcPBM binding intensity (ln)” value is 9.72.

As for “AATGATCAGATATACACACACACAAAAAAAAAAAAA [CACACA_site7806]”, the “gcPBM binding intensity (ln)” value stood at 10.4.

In the case of “TAACTTGAATGGATATGTACATATATATATATATAT [XGTACX_site5990]”, the “gcPBM binding intensity (ln)” value is 10.

In the case of “AGGGTTACAAGAGGAACACACAAAAAAATAAATAAA [CACACA_site1436]”, the “gcPBM binding intensity (ln)” value was 10.

With “AATAAATATAAATACACACCCATATAAATATAAATA [CACACA_site7264]”, the “gcPBM binding intensity (ln)” value came out at 10.1.

As to “AATATATGTATATCCACACACATATATATATATATA [CACACA_site1633]”, the “gcPBM binding intensity (ln)” value came out at 9.96.

With “ATATATATTTTATTATGTACATATAAATATTACACA [XGTACX_site4062]”, the “gcPBM binding intensity (ln)” value is 9.57.

Take “AAAAAACATACATACACACACATAAATATATATATT [CACACA_site2699]”: the “gcPBM binding intensity (ln)” value was 10.4.

Take “AAAACTTTTAGTTATACACACAACATAGAAAATATT [CACACA_site6287]”: the “gcPBM binding intensity (ln)” value was 9.84.

“CATACAGATGGACACACACACACACCCACAGACAAA [CACACA_site4431]”: the “gcPBM binding intensity (ln)” value was 10.5.

With CTCATTTTTGTACAGGTGCACTTATCGTTACACTAT, the “gcPBM binding intensity (ln)” value was determined as 9.93.

For “TACGGTTGTTTATTTTGTACGTAAAAAATATATTAT [XGTACX_site8393]”, the “gcPBM binding intensity (ln)” value amounted to 9.7.

For the sequence “TTTAAAACCTTACATACACACAAATATATATATATA [CACACA_site677]”, the “gcPBM binding intensity (ln)” value was found to be 10.

Consider “CAAAGATATATAAACACACAAATATAACATATATAC [CACACA_site7395]”, for which the “gcPBM binding intensity (ln)” value was 9.99.

In the case of “ATTACTAAAAAATATAAACACACATATATTTTACAT [CACACA_site8633]”, the “gcPBM binding intensity (ln)” value is 9.88.

Turning to “AAGGATATAAAAAAACGTACGTACGATAATATAATT [XGTACX_site1292]”, the “gcPBM binding intensity (ln)” value was 9.86.

Turning to “AATAAAATAATAAAAGCACACAAGAATACACCCAAA [CACACA_site7919]”, the “gcPBM binding intensity (ln)” value is 10.6.

For the sequence “ACAAATAAATAAAAAACACACACAAATAAATAAATA [CACACA_site8708]”, the “gcPBM binding intensity (ln)” value was found to be 10.6.

Turning to “TATTTTTTGAAAAGTTCACACATCCAACTCGAGTTG [CACACA_site4412]”, the “gcPBM binding intensity (ln)” value was 9.62.

Regarding “CTATTTCATGGACACACACACACAAACAAACATATA [CACACA_site4696]”, the “gcPBM binding intensity (ln)” value came to 11.1.

As for “AAAAAAAAAAAACACACACACATATATATATATATA [CACACA_site732]”, the “gcPBM binding intensity (ln)” value amounted to 11.1.

For the sequence “TAAATATATAAATACACACAAACATACATATATATA [CACACA_site4050]”, the “gcPBM binding intensity (ln)” value turned out to be 10.1.

Consider “AAAAAAAAAAAACACACACACAAAATAAACAAACAA [CACACA_site2721]”, for which the “gcPBM binding intensity (ln)” value was 10.5.

In the case of “AAGAAAAAAAAAATTACACACTGCGCAGATACACAA [CACACA_site1289]”, the “gcPBM binding intensity (ln)” value was 9.86.

Take “CATACACGCGGACACACACACACACGCATATATAAC [CACACA_site6427]”: the “gcPBM binding intensity (ln)” value is 11.2.

Take “TGGAAAATTATAAGGTGTACATATAAGCTATTATAT [XGTACX_site118]”: the “gcPBM binding intensity (ln)” value was determined as 9.63.

On to “AAATTCCACCAACACACACACATATAAATAAATAAA [CACACA_site1233]”, for which the “gcPBM binding intensity (ln)” value amounted to 11.

Regarding “AAATAATATAAACATACACACACACCGATATATATA [CACACA_site8945]”, the “gcPBM binding intensity (ln)” value was 10.7.

Consider “TATAAATATATATATACACACACATACACAAAAAAA [CACACA_site9191]”, for which the “gcPBM binding intensity (ln)” value was 10.5.

On to “AAATTTATGAACCTAGTGCAGAAATTAAAAAGATGA [GTGCAC_site9396]”, for which the “gcPBM binding intensity (ln)” value stood at 9.54.

For the sequence “TTAAAAAAAAAACACACACACATACCCATATATATA [CACACA_site5768]”, the “gcPBM binding intensity (ln)” value was found to be 10.4.

Consider “CACGCGAACATACATACACACACATATATATATATG [CACACA_site7951]”, for which the “gcPBM binding intensity (ln)” value came to 10.1.

For “TATTTATGCACGCGTGCACACACATATGAAAAAAGG [CACACA_site9090]”, the “gcPBM binding intensity (ln)” value is 9.87.

Turning to “ATTCCACTGTTTTAGTGTACTGGTCGTTTTTTTTTT [XGTACX_site1738]”, the “gcPBM binding intensity (ln)” value was determined as 9.89.

Turning to “ATAAATAAAAAACACACACACACACCCAAAAAAAAA [CACACA_site2624]”, the “gcPBM binding intensity (ln)” value came out at 10.7.

As for “TAATATATAACGTGCACACACACATTTACGTATGAA [CACACA_site1832]”, the “gcPBM binding intensity (ln)” value was determined as 10.

Take “ACATATCTATCGTTTTTAATTGTATATTATTATAAC [TGCATGCA_negctrl_site144]”: the “gcPBM binding intensity (ln)” value worked out at 9.76.

Consider “AACATATAAAAATATGCACACACAGGAATACAAACA [CACACA_site8127]”, for which the “gcPBM binding intensity (ln)” value was determined as 11.2.

In the case of “AACATAATTAAAAATTGTACAGAATTTCAATCGAAA [XGTACX_site7542]”, the “gcPBM binding intensity (ln)” value was 9.62.

As to “ACCATACATACATACACACACACACCCATATATATA [CACACA_site2917]”, the “gcPBM binding intensity (ln)” value was 10.6.

For the sequence “ACATAGATCATAGGTTGTACGAAGGTATCCTTTATT [XGTACX_site694]”, the “gcPBM binding intensity (ln)” value stood at 9.65.

Turning to “AAAATATATTAAGGCACACACATACATATTTATATA [CACACA_site7707]”, the “gcPBM binding intensity (ln)” value turned out to be 10.2.

Turning to “TATATATCAAGACACACACACATATATTTATTTATA [CACACA_site7733]”, the “gcPBM binding intensity (ln)” value was found to be 11.2.

For the sequence “AATATAAAAATGCACACACACAAAAAAAAAAAAAAA [CACACA_site6546]”, the “gcPBM binding intensity (ln)” value came out at 10.9.

With “GGACTTTATAAAAATGGTACACGCAATTCTATAATC [XGTACX_site6515]”, the “gcPBM binding intensity (ln)” value was determined as 9.61.

With “TCATTCATATGTTACACACACACACCCACATAAAAA [CACACA_site3245]”, the “gcPBM binding intensity (ln)” value was 11.2.

The values above are taken from the supplement of paper PMC11417369.
